The record followed here is PubChem BioAssay (EPA / NIEHS).

Structures are written as SMILES. “And” between values parts separate entries of the source, which are not always exact repeats. Equal entries are not always repeated. Inconclusive results are not listed. The source holds several records for some structures; these can differ, active in one and inactive in another. The source made the active and inactive calls. How the source made its calls: active means hit-call score of the fitted dose curve at least 0.9, where 1 is the maximum; inconclusive means response in the unintended direction; inactive means score below 0.9.

One may read the AC50 as the concentration at which the activity in the assay is half-maximal.

Test system in the first experiment: not listed separately
As to the kind of experiment: Tanguay_ZF_120hpf_NC_legacy: (Legacy) Oregon State University Tanguay Lab 120 Hour Post-fertilization zebrafish Assay for Notochord and Tail Malformation (AID 2283656). Put shortly:
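Dechorionated Tropical 5D wild-type zebrafish embryos, one per well from 6 hpf, statically exposed to 120 hpf at 28C in 0.64% DMSO final. Notochord distortion scored present/absent by brightfield; dead embryos excluded.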
Turning to `CC(C)C1(C)N=C(c2nc3ccccc3cc2C(=O)O)NC1=O` (configuration not stated), the outcome was inactive.
As to `C#CCOS(=O)OC1CCCCC1Oc1ccc(C(C)(C)C)cc1` (configuration not stated), the molecule was called inactive.
For the molecule `CC(C)(C)c1ccc(CSc2cnn(C(C)(C)C)c(=O)c2Cl)cc1`, the call was inactive.
As for `CNC(=O)ON=CC(C)(C)SC`, the outcome was inactive.
In the case of `CS/C(C)=N/OC(=O)N(C)SN(C)C(=O)O/N=C(\C)SC`, the AC50 was 25 µM (active).
As for `CCCCC(CC)COC(=O)c1ccccc1C(=O)OCC(CC)CCCC` (configuration not stated), the result was inactive.
Regarding `CC1=C(C(=O)Nc2ccccc2)SCCO1`, the call was inactive.
Regarding `O=C(O)c1nc(Cl)ccc1Cl`, the outcome was inactive.
With `CNC(=S)S`, the outcome was inactive.
Consider `CCON=C(CC)C1=C(O)CC(c2c(C)cc(C)cc2C)CC1=O` (configuration not stated), for which the outcome was inactive.
As to `O=C(Nc1ccccc1)Nc1ccnc(Cl)c1`, the outcome was inactive.
Consider `CON(C)C(=O)Nc1ccc(Cl)c(Cl)c1`, for which the outcome was inactive.
For `CCc1nn(C)c(C(=O)NCc2ccc(C(C)(C)C)cc2)c1Cl`, the molecule was called inactive.
On to `COC(=O)N(OC)c1ccccc1COc1ccn(-c2ccc(Cl)cc2)n1`, for which the molecule was called inactive.
Same read-out and setting: next, `CC(Oc1ccc(Cl)cc1Cl)C(=O)O` (configuration not stated): “inactive”; `CC(C)Oc1cc(-n2nc(C(C)(C)C)oc2=O)c(Cl)cc1Cl`: “inactive”; `Fc1ccc(Oc2ccnc3cc(Cl)cc(Cl)c23)cc1`: “inactive”.
For `CCOc1cc(Oc2ccc(C(F)(F)F)cc2Cl)ccc1[N+](=O)[O-]`, the call was inactive.

Read-out in the next experiment: ABC Transporter (ABCB1), ABCB1 (gene 5243)
Briefly: CLD_ABCB1_6hr: CellzDirect (CLD) Gene Expression Assay for ABC Transporter (ABCB1) at 6 hours (AID 2283659).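 Further: hits raise ABCB1 transcript above the DMSO vehicle baseline.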 Put shortly: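 Primary human hepatocytes (two donor preparations) dosed daily for two days with chemicals at multiple concentrations, 0.2% DMSO vehicle; harvested 6 h post-dose. ABCB1 mRNA induction quantified by qNPA chemiluminescence; gain-of-signal fitted versus DMSO.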
For `CCOP(=S)(OCC)SCn1c(=O)oc2cc(Cl)ccc21`, the result was inactive.
On to `COc1nc(C)nc(NC(=O)NS(=O)(=O)c2ccccc2Cl)n1`, for which the molecule was called inactive.
For `Cc1cc(Cl)ccc1OCC(=O)O`, the molecule was called inactive.
In the case of `COc1ccc(C(c2ccc(OC)cc2)C(Cl)(Cl)Cl)cc1`, the molecule was classed as inactive.
For the molecule `O=C(O)COc1nc(Cl)c(Cl)cc1Cl`, the outcome was inactive.
Still for that read-out and setting: next, `COc1nc(C)nc(NC(=O)NS(=O)(=O)c2ccccc2CCC(F)(F)F)n1`: “inactive”; `CCOc1cc(Oc2ccc(C(F)(F)F)cc2Cl)ccc1[N+](=O)[O-]`: “inactive”.

Read-out in a further experiment: xenobiotic metabolism (CYP1A1), CYP1A1 (gene 1543)
As to the kind of experiment: CLD_CYP1A1_6hr: CellzDirect (CLD) Gene Expression Assay for xenobiotic metabolism (CYP1A1) at 6 hours (AID 2283661).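 On AC50: potency for transcript induction above DMSO vehicle baseline.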 The essentials:
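Primary human hepatocytes from two donors, compound versus 0.2% DMSO vehicle. CYP1A1 mRNA measured 6 h after dosing by quantitative nuclease protection assay with chemiluminescent read-out; induction fitted relative to DMSO, cytotoxicity flagged by microscopy.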
Consider `CCOP(=S)(OCC)SCn1c(=O)oc2cc(Cl)ccc21`, for which the AC50 was 0.36 µM (active).
Consider `COc1nc(C)nc(NC(=O)NS(=O)(=O)c2ccccc2Cl)n1`, for which the AC50 was 0.00131 µM (active) and the molecule was called inactive.
Consider `CC(C)C1(C)N=C(c2nc3ccccc3cc2C(=O)O)NC1=O` (configuration not stated), for which the molecule was called inactive.
As to `C#CCOS(=O)OC1CCCCC1Oc1ccc(C(C)(C)C)cc1` (configuration not stated), the AC50 was 3.67 µM (active).
As to `Cc1cc(Cl)ccc1OCC(=O)O`, the molecule was called inactive.
Turning to `CNC(=O)ON=CC(C)(C)SC`, the AC50 is 0.000972 µM (active).
As to `CS/C(C)=N/OC(=O)N(C)SN(C)C(=O)O/N=C(\C)SC`, the result was inactive.
As for `CCCCC(CC)COC(=O)c1ccccc1C(=O)OCC(CC)CCCC` (configuration not stated), the molecule was called inactive.
In the case of `CC1=C(C(=O)Nc2ccccc2)SCCO1`, the AC50 is 11.1 µM (active).
Take `O=C(O)c1nc(Cl)ccc1Cl`: the AC50 is 4.04 µM (active) and the molecule was classed as inactive.
Consider `COc1ccc(C(c2ccc(OC)cc2)C(Cl)(Cl)Cl)cc1`, for which the AC50 was 15.8 µM (active).
In the case of `CNC(=S)S`, the call was inactive.
`CCON=C(CC)C1=C(O)CC(c2c(C)cc(C)cc2C)CC1=O` (configuration not stated): the outcome was inactive.
For the molecule `COP(N)(=O)SC` (configuration not stated), the molecule was called inactive.
As for `O=C(Nc1ccccc1)Nc1ccnc(Cl)c1`, the AC50 was 12.3 µM (active).
Regarding `CON(C)C(=O)Nc1ccc(Cl)c(Cl)c1`, the AC50 was 0.762 µM (active).
On the same count and under the same terms, to `CCc1nn(C)c(C(=O)NCc2ccc(C(C)(C)C)cc2)c1Cl` belongs 6.51 µM (active).
Consider `CCNc1nc(Cl)nc(NCC)n1`, for which the AC50 is 4.72 µM (active).
As for `CC(Oc1ccc(Cl)cc1Cl)C(=O)O` (configuration not stated), the outcome was inactive.
In the case of `CC(C)Oc1cc(-n2nc(C(C)(C)C)oc2=O)c(Cl)cc1Cl`, the half-maximal activity concentration (AC50) was 1.57 µM (active).
Take `COc1nc(C)nc(NC(=O)NS(=O)(=O)c2ccccc2CCC(F)(F)F)n1`: the AC50 was 1.9 µM (active) and 287 nM (active); the molecule was called inactive.
In the case of `Fc1ccc(Oc2ccnc3cc(Cl)cc(Cl)c23)cc1`, the AC50 is 3.13 µM (active).
For the molecule `COC(=O)C=C(C)OP(=O)(OC)OC`, the molecule was classed as inactive.

The next experiment deals with Thyroperoxidase (TPO), gene 54314. Briefly: CCTE_Simmons_AUR_rTPO: CCTE's Amplex UltraRed Assay for Thyroperoxidase (TPO) Inhibition, Simmons Lab (AID 2283662).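 On AC50: potency for loss of signal meaning inhibition of peroxidase activity.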 The essentials: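 Rat thyroid microsomal TPO + 25 uM AUR in 200 mM K phosphate; cpd 5 nM–87.5 uM [final], 8 conc, 0.5% DMSO; 300 uM H2O2 starts rxn; 37C dark 30 min; endpoint FI 544/590 nm; n=3.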
In the case of `CCOP(=S)(OCC)SCn1c(=O)oc2cc(Cl)ccc21`, the AC50 was 2.18 µM (active).
Same read-out and setting: next, `CC1=C(C(=O)Nc2ccccc2)SCCO1`: 5.33 µM (active).
On to `O=C(O)c1nc(Cl)ccc1Cl`, for which the result was inactive.
For the molecule `CNC(=S)S`, the AC50 is 22 µM (active) and 23 µM (active).
For the molecule `COP(N)(=O)SC` (configuration not stated), the half-maximal activity concentration (AC50) is 30.6 µM (active).
`O=C(Nc1ccccc1)Nc1ccnc(Cl)c1`: the AC50 was 27.6 µM (active).
In the case of `CON(C)C(=O)Nc1ccc(Cl)c(Cl)c1`, the AC50 is 35 µM (active).
On the same count and under the same terms, to `COC(=O)C=C(C)OP(=O)(OC)OC` belongs 14 µM (active).

Test system in a further experiment: not listed separately
Briefly: CCTE_Simmons_CellTiterGLO_HEK293T: Viability Assessment in CCTE's Assays for Thyroperoxidase (TPO) Inhibition, Simmons Lab (AID 2283665).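 On AC50: cells exposed to compound for 24 h before readout; actives reduce ATP signal below DMSO vehicle meaning cytotoxicity.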 The essentials:
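HEK293T, 10 000 cells/well, DMEM + 1% FBS; 8-pt titration 5 nM–87.5 uM [final], 0.5% DMSO; 24 hr, 37C, 5% CO2; CellTiter-Glo luminescence; n=3 biological replicates.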
(In general: Cellular ATP, detected with luciferase, serves as a proxy for viable cell number.)
Regarding `CCOP(=S)(OCC)SCn1c(=O)oc2cc(Cl)ccc21`, the AC50 is 67.4 µM (active).
Take `CNC(=S)S`: the outcome was inactive.
For `O=C(Nc1ccccc1)Nc1ccnc(Cl)c1`, the AC50 was 53.8 µM (active).
Consider `CON(C)C(=O)Nc1ccc(Cl)c(Cl)c1`, for which the outcome was inactive.
As to `COC(=O)C=C(C)OP(=O)(OC)OC`, the result was inactive.

Test system in the next experiment: not listed separately
As to the kind of experiment: Tanguay_ZF_120hpf_TR_legacy: (Legacy) Oregon State University Tanguay Lab 120 Hour Post-fertilization zebrafish Assay for Touch Response (AID 2283667). The essentials: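 Tropical 5D wild-type zebrafish embryos statically exposed to 120 hpf at 28°C, sealed and dark-covered, 0.64% DMSO final; touch response scored as present/absent by brightfield microscopy at 120 hpf. Trimethyltin chloride 5 uM positive control; dead embryos not scored.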
On to `CCOP(=S)(OCC)SCn1c(=O)oc2cc(Cl)ccc21`, for which the molecule was classed as inactive.
As for `CC(C)C1(C)N=C(c2nc3ccccc3cc2C(=O)O)NC1=O` (configuration not stated), the call was inactive.
Turning to `C#CCOS(=O)OC1CCCCC1Oc1ccc(C(C)(C)C)cc1` (configuration not stated), the molecule was classed as inactive.
Still for that read-out and setting: to `Cc1cc(Cl)ccc1OCC(=O)O` belongs “inactive”; to `CC(C)(C)c1ccc(CSc2cnn(C(C)(C)C)c(=O)c2Cl)cc1`, “inactive”.
On to `CNC(=O)ON=CC(C)(C)SC`, for which the AC50 is 21 µM (active).
In the case of `CS/C(C)=N/OC(=O)N(C)SN(C)C(=O)O/N=C(\C)SC`, the molecule was called inactive.
Same read-out and setting: next, `CCCCC(CC)COC(=O)c1ccccc1C(=O)OCC(CC)CCCC` (configuration not stated): “inactive”; `CC1=C(C(=O)Nc2ccccc2)SCCO1`: “inactive”; `O=C(O)c1nc(Cl)ccc1Cl`: “inactive”.
Take `COc1ccc(C(c2ccc(OC)cc2)C(Cl)(Cl)Cl)cc1`: the outcome was inactive.
For `CNC(=S)S`, the result was inactive.
For `CCON=C(CC)C1=C(O)CC(c2c(C)cc(C)cc2C)CC1=O` (configuration not stated), the result was inactive.
Regarding `O=C(Nc1ccccc1)Nc1ccnc(Cl)c1`, the molecule was called inactive.
As to `CON(C)C(=O)Nc1ccc(Cl)c(Cl)c1`, the molecule was called inactive.
Take `CCc1nn(C)c(C(=O)NCc2ccc(C(C)(C)C)cc2)c1Cl`: the molecule was classed as inactive.
Still for that read-out and setting: next, `O=C(O)COc1nc(Cl)c(Cl)cc1Cl`: “inactive”.
Consider `COC(=O)N(OC)c1ccccc1COc1ccn(-c2ccc(Cl)cc2)n1`, for which the molecule was called inactive.
In the case of `CCNc1nc(Cl)nc(NCC)n1`, the molecule was classed as inactive.
On to `CC(C)Oc1cc(-n2nc(C(C)(C)C)oc2=O)c(Cl)cc1Cl`, for which the outcome was inactive.
`Fc1ccc(Oc2ccnc3cc(Cl)cc(Cl)c23)cc1`: the call was inactive.
On to `COC(=O)C=C(C)OP(=O)(OC)OC`, for which the molecule was called inactive.
For the molecule `CCOc1cc(Oc2ccc(C(F)(F)F)cc2Cl)ccc1[N+](=O)[O-]`, the outcome was inactive.
